Assay outcomes from PubChem BioAssay.
SKKanGAS inh – SKKanGAS growth inhibition. inhibition, % at 7.5 µM. 300,000 compounds, 1.3% hits. S. pyogenes SKKanGAS, kanamycin growth, BacTiter-Glo, 6 h;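 active = mean replicate score, as percent of positive control median, at least 50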;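 note: strain carries kanamycin resistance gene driven by streptokinase promoter and grows in 40 µg/ml kanamycin; loss of luminescence reflects streptokinase promoter inhibition or plain growth inhibition; 0% = median of DMSO wells and 100% = positive control at its reference dose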
tim23-1 inh – tim23-1 yeast growth inhibition; S. cerevisiae tim23-1 growth, BacTiter-Glo luminescence, 24 h; inhibition, % at 20 µM; 330,000 compounds, 1.3% hits;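 active = growth inhibition of the mutant yeast at or above 50%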;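 note: temperature-sensitive mutant grown at 25 °C; plate controls were DMSO-treated mutant yeast for no effect and medium wells lacking yeast for full effect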
NLRP3 yeast inh – blocks the NALP3 inflammasome reconstituted in yeast | inhibition, % at 10 µM | 330,000 compounds, 0.39% hits | Yeast reconstituted NLRP3/ASC/caspase-1, beta-gal luminescence, 24 h;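 active = inhibition of 50% or more; inactive = inhibition below 50%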;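 note: plate controls were induced DMSO wells for no effect and uninduced yeast grown without galactose for full effect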
TIM10 inh – TIM10 yeast growth inhibition; AID 463195; 330,000 compounds, 1.4% hits; inhibition, % at 10 µM; S. cerevisiae TIM10 strain growth, BacTiter-Glo luminescence, 24 h;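 active = inhibition of 40% or more at the single tested concentration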;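 note: wild-type TIM10 isogenic control strain grown at permissive 25 °C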
tim10-1 inh – growth inhibitors of tim10-1 mutant yeast; S. cerevisiae tim10-1 ts strain growth, BacTiter-Glo, 24 h; inhibition, % at 20 µM; 330,000 compounds, 2.2% hits;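 active = inhibition of at least 40%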;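 note: mutant grown at 25 °C; 0% = DMSO wells with yeast and 100% = wells holding no yeast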
TIM10 conf – TIM10 yeast growth inhibition, confirmed. shares compounds with TIM10 inh. 4,600 compounds, 63% hits. AID 463215. S. cerevisiae tim10 strain growth, BacTiter-Glo luminescence, 24 h. inhibition, % at 10 µM;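 active = inhibition of yeast growth at or above a set limit in either of two replicates at 10 µM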;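 note: this counterscreen used the strain with wild-type TIM10; 0% = yeast with DMSO and 100% = medium wells lacking yeast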
The depositor's hits bear a star. Hits are enriched below; roughly 4.6% of the tested compounds scored in any of these assays.

How did O=C1CCC(C(=O)OCC(=O)N2N=C3/C(=C/c4ccccc4)CCCC3C2c2ccccc2)N1 (centres undefined) do in these assays?
SKKanGAS inh: 4; tim23-1 inh: 29; NLRP3 yeast inh: 2; TIM10 inh: 42*; tim10-1 inh: 18; TIM10 conf: 19

What do the screens show for `O=C(Nc1ccc(NC(=O)C2CCCCC2)nc1)c1cccs1`?
SKKanGAS inh: -5; tim23-1 inh: 47; NLRP3 yeast inh: -9; TIM10 inh: 47*; tim10-1 inh: 22; TIM10 conf: 23

What do the screens show for `COc1ccc(CC(=O)NNS(=O)(=O)c2ccc([N+](=O)[O-])cc2)cc1OC`?
SKKanGAS inh: -2; tim23-1 inh: -6; NLRP3 yeast inh: 16; TIM10 inh: -15; tim10-1 inh: 11

Results for O=c1oc2ccccc2c2c1ccc1ccccc12 ?
tim23-1 inh: 49; TIM10 inh: -48; tim10-1 inh: 4

How did COc1ccc(N2CCN(CCCNC(=O)Cn3c(=O)c4cccn4c4ccccc43)CC2)cc1 do in these assays?
SKKanGAS inh: 0; tim23-1 inh: 1; NLRP3 yeast inh: 11; TIM10 inh: 46*; tim10-1 inh: 4; TIM10 conf: 9

Results for COc1ccccc1CNC(=S)NCCc1ccccc1 ?
SKKanGAS inh: 4; tim23-1 inh: 18; NLRP3 yeast inh: 12; TIM10 inh: 41*; tim10-1 inh: 36; TIM10 conf: 17

What do the screens show for `CC12CCC(C(=O)NCc3ccc4c(c3)OCO4)(C(=O)C1=O)C2(C)C` (centres undefined)?
SKKanGAS inh: -4; tim23-1 inh: 27; NLRP3 yeast inh: 3; TIM10 inh: 41*; tim10-1 inh: 35; TIM10 conf: 1

Results for CCOC(=O)N1CCN(Cc2nc3cc(NC(=O)c4cccs4)ccc3n2CC)CC1 ?
SKKanGAS inh: 9; tim23-1 inh: 23; NLRP3 yeast inh: 8; TIM10 inh: 31; tim10-1 inh: -28

How did CCOC(=O)C1(CC2CCCCO2)CCN(S(=O)(=O)c2cc(C)cs2)CC1 (centres undefined) do in these assays?
SKKanGAS inh: -11; tim23-1 inh: 35; NLRP3 yeast inh: 22; TIM10 inh: -9; tim10-1 inh: 4

What do the screens show for `c1ccc(-c2nc(-c3ccccn3)no2)cc1`?
SKKanGAS inh: -6; tim23-1 inh: 19; NLRP3 yeast inh: 12; TIM10 inh: 3; tim10-1 inh: -3

What do the screens show for `COc1ccc(OC)c(-n2c(SCC(N)=O)nnc2-c2c[nH]c3ccccc23)c1`?
SKKanGAS inh: -5; tim23-1 inh: 9; NLRP3 yeast inh: 0; TIM10 inh: 98*; tim10-1 inh: 6; TIM10 conf: 2

Results for Cc1sc2ncnc(N3CCN(C(=O)c4ccco4)CC3)c2c1C ?
SKKanGAS inh: 1; tim23-1 inh: 10; NLRP3 yeast inh: 9; TIM10 inh: -3; tim10-1 inh: 14

Results for CC12CCC(C(=O)N(CSC(=S)N/N=C\c3ccccc3)C1=O)C2(C)C (centres undefined) ?
SKKanGAS inh: 6; tim23-1 inh: 5; NLRP3 yeast inh: 22; TIM10 inh: 58*; tim10-1 inh: 36; TIM10 conf: 50*

What do the screens show for `Cc1cccc(NC(=O)CSc2c3c(nc4ccccc24)CCC3)n1`?
SKKanGAS inh: -3; tim23-1 inh: 16; NLRP3 yeast inh: 12; TIM10 inh: 14; tim10-1 inh: 24

How did COCC(C)n1c(C)cc(C(=O)COC(=O)c2c(C)nn(-c3ccccc3)c2C)c1C (centres undefined) do in these assays?
SKKanGAS inh: 5; tim23-1 inh: 11; NLRP3 yeast inh: 4; TIM10 inh: 43*; tim10-1 inh: 35; TIM10 conf: -2

What do the screens show for `CN(C(=O)CS(=O)(=O)c1cn(CC(=O)N2CCCCC2)c2ccccc12)c1ccccc1`?
SKKanGAS inh: -1; tim23-1 inh: -1; NLRP3 yeast inh: 6; TIM10 inh: 19; tim10-1 inh: 4

How did Cc1ccc(-n2cccc2/C=C2/C(=N)N3C(=NC2=O)SN=C3S(C)(=O)=O)cc1 do in these assays?
SKKanGAS inh: 48; tim23-1 inh: 19; NLRP3 yeast inh: 14; TIM10 inh: 24; tim10-1 inh: 15

What do the screens show for `O=C(/C=C/c1ccccc1)NNc1ccc(Cl)cc1`?
SKKanGAS inh: 0; tim23-1 inh: 8; NLRP3 yeast inh: 31; TIM10 inh: 44*; tim10-1 inh: -19; TIM10 conf: 48*
